RORgamma inh: inhibitors of mouse ROR gamma transcriptional activity; Potency, µM (doses to about 53.6 µM), most hits filed as inhibitors; Drosophila S2 Gal4-RORgamma UAS-luciferase reporter, 20 h; actives 5.4% (n = 310,000); AID 2551; further: nearly all actives have a fitted effect of over 60% in size
Target sequence (P51450 whole entry, looked up, the tested form may be a part): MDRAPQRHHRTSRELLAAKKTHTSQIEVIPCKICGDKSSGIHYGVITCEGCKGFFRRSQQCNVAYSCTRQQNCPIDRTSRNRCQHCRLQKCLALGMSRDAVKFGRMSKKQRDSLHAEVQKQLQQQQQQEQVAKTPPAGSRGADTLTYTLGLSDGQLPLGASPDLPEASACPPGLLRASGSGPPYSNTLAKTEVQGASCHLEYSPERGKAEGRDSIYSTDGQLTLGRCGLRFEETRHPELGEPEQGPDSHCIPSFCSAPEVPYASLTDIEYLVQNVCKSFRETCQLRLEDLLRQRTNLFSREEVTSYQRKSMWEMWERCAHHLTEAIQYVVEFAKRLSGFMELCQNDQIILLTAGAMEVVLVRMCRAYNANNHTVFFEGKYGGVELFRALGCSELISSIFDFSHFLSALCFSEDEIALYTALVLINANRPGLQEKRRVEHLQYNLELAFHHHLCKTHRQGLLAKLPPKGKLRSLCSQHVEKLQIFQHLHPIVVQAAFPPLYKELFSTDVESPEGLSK
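Read-out: Photinus luciferase luminescence; inhibitors lower reporter signal. Insect Schneider cells with Gal4-ROR gamma fusion under metallothionein promoter, UAS reporter; 700 uM final copper sulfate induction, 20 hr, ambient temperature.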
Giardia kill: Giardia lamblia killing; Giardia lamblia trophozoite viability; activity change, % at 7.66 µM, hits read low; actives 0.15% (n = 340,000); in the data active means activity change below about -80%; inconclusive means between about -30% and that limit;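 further: parasites exposed to compound for two days anaerobically before the ATP read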
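Giardia lamblia trophozoites (100 cells/well) were incubated with compounds for 48 h at 37 deg C under anaerobic conditions. Viability was read as ATP content by one-step luminescence after 15-30 min at room temperature.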
Integrin act MD: activates integrin-mediated alleviation for muscular dystrophy; Potency, µM (series often up to 38.3 µM), hits mostly activators; alpha7betagal myoblasts, beta-gal FDG fluorescence, 48 h; actives 0.064% (n = 350,000); AID 624291; further: nearly all actives have a fitted effect of over 60% in size
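Alpha7betagal+/- myoblasts (passage 13) were plated 16-24 hr, then exposed to compounds (1:260 dilution of DMSO stock) for 48 hours at 37C. After MPER lysis, β-galactosidase reporter activity was read as FDG fluorescence (ex 480/em 540) after 30 minutes.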
ERG-DNA inh: inhibitors of human ERG Ets domain-DNA interaction; Potency, µM (titrated, usually from 76.9 µM), usual class: inhibitors; fluorescence polarization, His-ERG Ets domain / labelled DNA; actives 0.028% (n = 370,000); active means well fitted inhibition curve with a large enough effect in the polarisation, with a control signal flat; inconclusive means small, poorly fitted or top-dose-only effect, or effect the other way, or a change in a side signal; inactive means no such curve, though single readings can be large or run the other way; the % refers to the polarisation;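 further: polarization taken with two DNA probes labelled with fluorescein and Texas red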
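His-tagged ERG Ets domain (1 uM in the protein solution; 300mM KCl, 50mM Tris-HCl, 1mM EDTA, 1mM DTT, pH 7.5) received compound, then a probe mix of 5 nM fluorescein-DNA and 100nM Texas-615-DNA. Fluorescence polarization was read for both dyes.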
VP16 counter: inhibits Gal4-VP16 luciferase reporter, ROR gamma counter-screen; Drosophila S2 Gal4-VP16 UAS-luciferase, luminescence, 20 h; actives 3.5% (n = 310,000); Potency, µM (doses to about 53.6 µM), usual class: inhibitors; AID 2546;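 further: Gal4-VP16 expression switched on by copper sulfate through the metallothionein promoter; nearly all actives have a fitted effect of over 50% in size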
Large screens that a line does not name were inactive. Shown is part of a subset that was picked to be rich in hits. Unless noted, the call rests on the fitted dose curve; in most records, active means well fitted curve in the direction sought with a large enough effect; inconclusive means small, poorly fitted or top-dose-only effect, or another doubt; inactive means no such curve, though single readings can be large; an effect the other way counts as inactive or inconclusive.

O=C(NC(=S)Nc1ccccc1N1CCCCC1)c1ccco1	RORgamma inh 3.2µM, VP16 counter 4µM
Cc1ccc(NC(=S)NNC(=O)CSc2nnc(-c3ccc(Cl)cc3)n2C2CCCCC2)cc1	RORgamma inh 11.2µM, VP16 counter inconclusive
O=[N+]([O-])c1ccc(N2CCCC2)nc1N1CCCC1	Integrin act MD inconclusive
Cc1ccc(N=C2C(=S)N(c3ccc(C)cc3)C(=N)N2/N=C/c2ccc(Cl)cc2)cc1	RORgamma inh 2.51µM, VP16 counter 3.16µM
O=C(OCC(=O)N1CCCCCC1)c1ccccc1Br	none (no result: RORgamma inh, VP16 counter)
O=C(N/N=C\c1ccccn1)c1ccccc1O	RORgamma inh 2µM, VP16 counter 4.5µM
CCCCOc1ccc(C(=O)Nc2nc3c(s2)CC(C)CC3)cc1 (stereo not drawn)	none (no result: RORgamma inh, Giardia kill, Integrin act MD, VP16 counter)
CN1CCN(C(=O)CCN2C(=O)/C(=C/c3ccccc3Cl)SC2=S)CC1	RORgamma inh 17.8µM
Cc1ccc(Nc2nc(CSc3n[nH]c(N)n3)cs2)cc1	RORgamma inh 13µM
COc1ccc(/C=N/Nc2nc(N3CCCC3)nc(N3CCCC3)n2)cc1O	RORgamma inh 11.2µM
O=C(CCCc1nc(-c2ccc(Cl)cc2)no1)Nc1cccnc1	RORgamma inh 16µM, VP16 counter 11µM
CC(C)C[C@H](NC(=O)c1nc[nH]c1C(=O)N(C)Cc1ccccc1)C(=O)OCc1ccccc1	VP16 counter 3.5µM
O=C(CSc1nnc(NC(=O)c2ccccc2)s1)NCc1ccco1	RORgamma inh inconclusive, Giardia kill inconclusive, VP16 counter inconclusive
CC(C)CCn1c(=O)c2sccc2n2c(CCCC(=O)NC(C)c3ccccc3)nnc12 (stereo not drawn)	none (no result: RORgamma inh, Giardia kill, Integrin act MD, VP16 counter)
COC(=O)[C@@H]1C[C@H]1[C@@H](NC(=O)c1cc(C)nn1C)c1ccccc1	none (no result: Giardia kill, Integrin act MD, ERG-DNA inh)
COc1cccc(/C=N/n2c(-c3cc(C)[nH]n3)n[nH]c2=S)c1	none
NC(=O)CSc1nnc(-c2ccccc2F)n1C1CC1	none
CCCn1c(=S)[nH]c2cc(Cl)ccc21	RORgamma inh 5µM, VP16 counter 18µM
Cc1ccc(NC(=O)CC2SC3=NCCN3C2=O)cc1 (stereo not drawn)	RORgamma inh inconclusive, VP16 counter 11µM
Cc1c(C(=O)Nc2nc3ccccc3[nH]2)cccc1[N+](=O)[O-]	RORgamma inh 7.94µM, VP16 counter 10µM
C/C(=N\NC(=O)c1ccccc1)c1ccc(C)c([N+](=O)[O-])c1	VP16 counter inconclusive
CCOC(=O)N1CCN(S(=O)(=O)N2CCCC(C(=O)NCCCN3CCCCC3CC)C2)CC1 (stereo not drawn)	none
Cc1ccc(C)c(NC(=S)NCc2ccccc2)c1	RORgamma inh 3.2µM, VP16 counter 5µM
COc1ccc2nc(C)cc(SCC(=O)NNC(=O)COc3ccccc3)c2c1	none
CCN(CC)C(=O)c1[nH]cnc1C(=O)NCC(=O)OCc1ccccc1	none
CC(C)COc1ccc(-c2nnc(-c3ccco3)o2)cc1	RORgamma inh inconclusive, VP16 counter inconclusive
C=CCOc1c(Cl)cc(CNc2nccs2)cc1OC	RORgamma inh 5.6µM, VP16 counter inconclusive
CC(C)Cn1c(-c2csc3c2CCCC3)n[nH]c1=S	RORgamma inh 2.8µM, VP16 counter 5µM
CCC1CCCCN1C(=O)COC(=O)CN(C)S(=O)(=O)c1ccc(NC(C)=O)cc1 (stereo not drawn)	none (no result: RORgamma inh, VP16 counter)
Nc1nnc(SC2CC(=O)N(c3ccccc3)C2=O)s1 (stereo not drawn)	RORgamma inh 5µM, VP16 counter 10µM
CC(C)Oc1ccc(CNC(=O)c2ccc3c(c2)N(C)C(=O)C2CCCCN32)cc1 (stereo not drawn)	none (no result: RORgamma inh, Giardia kill, Integrin act MD, VP16 counter)
CCOc1ccc(C(=O)N/N=C/c2ccc(SC)cc2)cc1	none
CC(C)c1ccc(S(=O)(=O)Nc2ccc3c(c2)OCO3)cc1	none (no result: RORgamma inh, VP16 counter)
NS(=O)(=O)c1ccc(-c2ccc(/C=N/Nc3ccc(C(=O)O)cc3)o2)cc1	RORgamma inh 10µM
COc1cc(C(=O)N/N=C/c2sccc2C)cc(OC)c1OC	RORgamma inh 20µM, VP16 counter inconclusive
CCn1c(-c2cc(OC)c(OC)c(OC)c2)n[nH]c1=S	RORgamma inh inconclusive
Oc1ccc(/C=N/n2cc(-c3ccccc3)[nH]c2=S)cc1	RORgamma inh 7.9µM
COC(=O)c1ccc(COc2cccc3c2OC(C)(C)C3)cc1	RORgamma inh inconclusive
COc1cccc(/C=N/Nc2ncccc2[N+](=O)[O-])c1OC	RORgamma inh 1.3µM, VP16 counter 4.5µM

High-throughput results deposited in PubChem BioAssay by National Center for Advancing Translational Sciences (NCATS).
